Hit rate of the full screen: of about 360,000 compounds, about 11,000 (3.1%) were called active. Only a selection was taken, and actives are over-represented in it overall. Unmarked numbers belong to inactive results. Rule as the data show it: active = activity change below about -30%; inactive = the rest.
% is scaled to controls: 0 for no effect and ±100 for the full control effect.

Sequence of D(1A) dopamine receptor (Homo sapiens) (P21728 whole entry, looked up): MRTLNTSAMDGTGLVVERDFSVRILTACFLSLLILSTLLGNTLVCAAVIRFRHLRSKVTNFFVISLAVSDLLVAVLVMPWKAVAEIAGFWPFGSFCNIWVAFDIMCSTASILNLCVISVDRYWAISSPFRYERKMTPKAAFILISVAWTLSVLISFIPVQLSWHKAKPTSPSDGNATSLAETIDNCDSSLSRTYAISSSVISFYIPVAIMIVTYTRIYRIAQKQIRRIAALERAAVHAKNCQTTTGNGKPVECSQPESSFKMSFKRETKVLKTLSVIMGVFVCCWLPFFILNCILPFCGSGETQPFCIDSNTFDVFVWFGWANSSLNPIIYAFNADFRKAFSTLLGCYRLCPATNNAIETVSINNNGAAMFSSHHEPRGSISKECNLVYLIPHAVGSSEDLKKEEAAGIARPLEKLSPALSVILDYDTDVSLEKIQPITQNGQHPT

The target in this assay is D(1A) dopamine receptor (Homo sapiens) (UniProt P21728). In words: Antagonist of Human D 1 Dopamine Receptor: qHTS. The note with it: HEK293 TREx D1 cells, calcium flux, dopamine EC80; at 10 µM; hits give low values. The method, boiled down:
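After overnight tetracycline induction at 30 C, force-coupled D1 HEK293 cells took up a no-wash calcium dye at room temperature. Compounds were added and monitored 180 s, and the response to EC80 dopamine was then recorded.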
Background: Quantitative high-throughput screening tests each substance at several concentrations.
For the molecule `COc1ccc(/C=C/C(=O)Nc2c(C)nn(C)c2C)cc1COc1ccc(Br)cc1`, the activity change, negative = inhibition is 9.14%.
For `COc1ccccc1C(=O)Nc1c(C(=O)Nc2ccc(C)cc2)oc2ccccc12`, the activity change, negative = inhibition was 2.57%.
To `COc1ccc(NS(=O)(=O)c2cccc(C(=O)NCCc3ccc(S(N)(=O)=O)cc3)c2)cc1` belongs -10.4%; to `O=C(c1ccc(Br)o1)N1CCN(CCOc2ccccc2)CC1`, 3.56%.
For the molecule `CC(=O)N1CCc2cc(S(=O)(=O)NC(Cc3ccccc3)C(=O)NCc3ccc(C)cc3)ccc21` (stereo not drawn), the activity change, negative = inhibition is 7.72%.
On to `CCOc1ccc(NC(=O)c2cnn(-c3ccccc3)c2-n2cccc2)cc1`, for which the activity change, negative = inhibition was -0.471%.
To `Fc1ccccc1C(c1nnnn1Cc1ccc2c(c1)OCO2)N1CCN(Cc2ccccc2)CC1` (stereo not drawn) belongs 19.9%; to `CCOc1ccccc1NC(=O)CSc1ncc(S(=O)(=O)c2ccc(C(C)(C)C)cc2)c(=O)[nH]1`, 10.4%; to `CCC(CC)c1nnc(NC(=O)C2=COCCO2)s1`, -42.7% (active).
In the case of `CCOc1cc(NC(=S)NCCCOC)c(OCC)cc1NC(=O)c1ccco1`, the activity change, negative = inhibition was -35.1% (active).
As to `COc1ccc(C)cc1S(=O)(=O)NC1CCCCC1`, the activity change, negative = inhibition was 2.79%.
The same measure for `COc1ccc2oc(=O)c(-c3cn4c(n3)sc3cc(OC)ccc34)cc2c1`: 2.94%; for `CC(C)n1ncc2c(C(=O)NCc3ccccc3CN(C)C)cc(C3CC3)nc21`: -37.6% (active); for `Cc1cccc(CNC(=O)c2cnc3sc(N4CCCCC4)nn3c2=O)c1`: 1.97%.
For `COc1cc(COCC(O)CN2CCN(Cc3ccc4c(c3)OCO4)CC2)cc(OC)c1OC` (stereo not drawn), the activity change, negative = inhibition was -31.1% (active).
For `CC(=O)c1c(C)n(-c2ccc(N(C)C)cc2)c2ccc(OCC(N)=O)cc12`, the activity change, negative = inhibition was 4.08%.
Consider `CC(=O)c1cccc(NC(=S)N2CCCC2)c1`, for which the activity change, negative = inhibition is -8.06%.
`CCOC(=O)C1=C(CCc2ccccc2)NC(=O)NC1c1ccc2ccccc2c1` (stereo not drawn): the activity change, negative = inhibition is 13.1%.
Take `CN(C)CCCN(C(=O)c1ccc(S(=O)(=O)N2CCCc3ccccc32)cc1)c1nc2ccc(F)cc2s1`: the activity change, negative = inhibition is -31.4% (active).
Consider `CCN1CCN(CCCNC(=O)c2cnn(-c3ccc(C)cc3C)c2C2CCN(C(=O)OC(C)(C)C)CC2)CC1`, for which the activity change, negative = inhibition is 6.05%.
On to `CCOC(=O)c1ccc(NC(=O)C2CC(=O)NC(=Nc3ccc(C)c(C)c3)S2)cc1` (stereo not drawn), for which the activity change, negative = inhibition was -1.43%.
With `Cc1ccc(S(=O)(=O)N(CC(=O)NCc2ccco2)c2ccccc2C)cc1`, the activity change, negative = inhibition was -44.4% (active).
As to `COc1ccc(CCNC(=O)c2ccc(CSCc3ccc(C)cc3)o2)cc1OC`, the activity change, negative = inhibition was -24.7%.
For the molecule `CCCOc1ccc(C2=CSC3=NCCN23)cc1Cl`, the activity change, negative = inhibition was 3.06%.
To `CCCc1cc(C(=O)Nc2ccc(C(=O)OC)cc2)cs1` belongs -31.2% (active); to `COc1ccc(N2CCN(CCNC(=O)CCN3C(=O)COc4ccccc43)CC2)cc1`, 2.07%; to `COc1ccc(C)cc1NC(=O)COCc1cc(-c2cccs2)on1`, 15%.
Take `CCOC(=O)CCC(=O)OCC(=O)NC(C)C1CC2CCC1C2` (stereo not drawn): the activity change, negative = inhibition is -3.11%.
To `N#Cc1c(C(F)(F)F)cc(-c2ccccc2)nc1SCC(=O)N1CCOCC1` belongs 7.61%; to `CCOc1ccccc1NC(=O)Cn1nnc(C(=O)Nc2ccc(C)c(C)c2)c1N`, 6.21%; to `O=C(O)c1ccc(/C=C2\SC(=S)N(NC(=O)c3ccc(Br)cc3)C2=O)cc1`, -2.74%.
Turning to `O=S(=O)(c1ccc2nc(NCc3ccccc3Cl)ccc2c1)N1CCCCC1`, the activity change, negative = inhibition was 7.22%.
On to `NC(=O)NCCCC(=O)O`, for which the activity change, negative = inhibition was -51% (active).
In the case of `Cc1ccc(Cl)cc1N(C)C(=O)Cn1nc(Cc2cccnc2)c2ccccc2c1=O`, the activity change, negative = inhibition was 10.4%.
Turning to `COc1cc(OC)c(NC(=O)c2nc(-c3ccncc3)no2)cc1Cl`, the activity change, negative = inhibition was -32.7% (active).
The same measure for `Cc1nc(N2CCN(c3ccccn3)CC2)c2c(C)c(C(=O)Nc3ccc(F)cc3)sc2n1`: 1.11%.
For `Cc1ccc(C)c(Cn2c(CCCNC(=O)C3CCCCC3)nc3ccccc32)c1`, the activity change, negative = inhibition is -4.99%.
To `CC(=O)c1cc(NC(=O)c2ccccc2)c(=O)oc1/C=C/N(C)C` belongs 0.591%; to `CCN(CC)C(=O)CSc1nnc(-c2ccc(S(=O)(=O)NCc3ccccc3Cl)cc2)o1`, -32.6% (active).
Turning to `C/C(=C\C(=O)c1ccccc1)Nc1cccc(O)c1`, the activity change, negative = inhibition was -30.1% (active).
For `COC(=O)c1ccccc1NC(=O)c1ccc(C#N)cc1`, the activity change, negative = inhibition was 6.29%.
On to `N#CC(C(=O)c1ccc(S(=O)(=O)N2CCCCCC2)cc1)c1nc2ccccc2[nH]1` (stereo not drawn), for which the activity change, negative = inhibition is -22.2%.
For `COC(=O)C1(C)NC(c2ccc(F)cc2)C2C(=O)N(c3ccccc3)C(=O)C21` (stereo not drawn), the activity change, negative = inhibition was 0.925%.
Consider `Cc1c(Cl)cccc1NC(=O)CCS(=O)(=O)c1ccc2c(c1)oc(=O)n2C`, for which the activity change, negative = inhibition was -0.334%.
For the molecule `COc1ccc(NS(=O)(=O)c2ccc(N3CCN(CCO)CC3)c([N+](=O)[O-])c2)cc1`, the activity change, negative = inhibition is -20.8%.
With `O=S(=O)(c1ccc(SCc2ccccc2)nc1)N1CCCCCC1`, the activity change, negative = inhibition was 0.949%.
To `Cc1ccc(-c2nc(C#N)c(NCCCn3ccnc3)o2)cc1` belongs 5.54%.
`Cc1cccc(NC(=O)N2CCC(CN3CCc4ccccc4C3)CC2)c1C`: the activity change, negative = inhibition is 3.23%.
For the molecule `CC(NC(=S)Nc1ccc(OC(F)F)cc1)c1ccc(F)cc1` (stereo not drawn), the activity change, negative = inhibition was -35.4% (active).
As for `Cc1cccc(-n2ncc(C(=O)N3CCc4ccccc4C3)c2C2CCN(C(=O)OC(C)(C)C)CC2)c1`, the activity change, negative = inhibition is 7.17%.
Regarding `COc1ccc(Cc2nc3ccc(C(=O)NCc4ccccc4Cl)cc3o2)cc1`, the activity change, negative = inhibition was -19.1%.
To `O=C(Nc1ccc([N+](=O)[O-])cc1)C1(c2ccccc2)CCOCC1` belongs -11.2%; to `O=C(Nc1ccccc1)C1CCN(C(=O)c2ccc(Br)cc2)CC1`, -21.4%; to `Cc1ccc(NS(=O)(=O)c2ccc3c(c2)n(C)c(=O)c(=O)n3C)c(C)c1`, 3.25%.
Take `Cc1ccc(SCC(=O)Nc2ccc3oc(-c4ccccc4F)nc3c2)cc1`: the activity change, negative = inhibition is -5.46%.
On to `CCN(CCCNC(=O)c1cc2cc3cc(OC)ccc3nc2s1)c1ccccc1`, for which the activity change, negative = inhibition was -2.73%.
As to `CCOc1ccccc1CNS(=O)(=O)c1cc(-c2cc(C)no2)ccc1C`, the activity change, negative = inhibition was 50.5%.
Take `CCCNC(=O)c1ccc(N2CCC3(CC2)CC(c2ccc(Cl)cc2)=NO3)c([N+](=O)[O-])c1`: the activity change, negative = inhibition is -31.3% (active).
Take `COC(=O)c1ccc(NC(=O)c2cc(S(=O)(=O)N3CCC(C)CC3)cn2C)cc1`: the activity change, negative = inhibition was -19.2%.
For the molecule `COc1ccc(NC(=O)c2cc3cc(C)ccc3n2C)cc1`, the activity change, negative = inhibition is 7.2%.
With `Cc1csc(NC(=O)C2=COCCO2)n1`, the activity change, negative = inhibition is -2.15%.
In the case of `COc1ccccc1-c1nnc(C2CCN(C(=O)c3ccc(Cl)cc3)CC2)o1`, the activity change, negative = inhibition is -12.2%.
To `Cc1ccc(Cl)cc1NC(=O)CCS(=O)(=O)c1ccc(Br)s1` belongs 6.29%.
As for `Cc1onc(-c2ccc(F)cc2F)c1C(=O)Nc1cccc(C(F)(F)F)c1`, the activity change, negative = inhibition is -7.14%.
On to `CC(=O)c1c(C)n(S(=O)(=O)c2ccc(Cl)cc2)c2ccc(NS(=O)(=O)c3ccc(Cl)cc3)cc12`, for which the activity change, negative = inhibition was 0.214%.
Turning to `Cc1cccc2c1-c1sc(C(=O)NCCCN3CCc4ccccc4C3)cc1CO2`, the activity change, negative = inhibition was -31.8% (active).
As for `O=C(NCc1ccncc1)c1cccc(NS(=O)(=O)c2ccc(F)c(F)c2)c1`, the activity change, negative = inhibition is -6.23%.
Turning to `CC(C)c1ccc(NC(=O)c2ccc3c(O)c(S(=O)(=O)c4ccccc4)c(=O)[nH]c3c2)cc1`, the activity change, negative = inhibition is -2.13%.
Turning to `N#CN1CCC(NC(=O)c2ccc(F)cc2)CC1`, the activity change, negative = inhibition is -14.9%.
Consider `CC(=O)NC1=NN(C(C)=O)C(C)(c2ccc(Cl)s2)S1` (stereo not drawn), for which the activity change, negative = inhibition is 2.68%.
For `COc1ccc(Cl)cc1C(=O)NCc1cn(C)nc1C`, the activity change, negative = inhibition was -31.1% (active).
As to `CC(C)CNS(=O)(=O)c1ccc(CCC(=O)NCc2ccc(Cl)cc2)cc1`, the activity change, negative = inhibition is 3.95%.
Take `COc1cc(CNCCSc2nnnn2C)ccc1OCc1c(F)cccc1Cl`: the activity change, negative = inhibition was -17.9%.
In the case of `CC(=O)N1CCN(CC(=O)Nc2ccc(C)c(F)c2)CC1`, the activity change, negative = inhibition was 1.94%.
Regarding `c1ccc(-c2cc3c(NCC4COc5ccccc5O4)ncnc3s2)cc1` (stereo not drawn), the activity change, negative = inhibition is -18.9%.
Regarding `O=C(/C=C/c1cn(CC(O)CN2CCc3ccccc32)c2ccccc12)c1ccc(Br)cc1` (stereo not drawn), the activity change, negative = inhibition is -3.99%.
Turning to `Cc1ccc(-c2cnc(C3CC3)o2)cc1S(=O)(=O)Nc1cccc(C)c1C`, the activity change, negative = inhibition was 9.76%.
As for `CCC(=O)N1CCc2cc(CNC(=O)Nc3ccccc3Cl)ccc21`, the activity change, negative = inhibition was 8.55%.
With `O=C(O)C1CCCN1S(=O)(=O)c1ccc(Br)cc1` (stereo not drawn), the activity change, negative = inhibition is -19.4%.
To `Cc1ccc(C(C[N+](=O)[O-])c2c(C)cc3ccccn23)cc1` (stereo not drawn) belongs -51.3% (active); to `O=C1/C(=C/c2ccc(F)cc2)SC(=S)N1NS(=O)(=O)c1ccccc1`, -4.82%; to `COc1ccc(C)cc1S(=O)(=O)Nc1cc2c3c(c1)CCC(=O)N3CCC2`, -35% (active).
`COc1ccc(-c2c(C)nn3c(N4CCC(C(=O)NCCC(C)C)CC4)cc(C)nc23)cc1OC`: the activity change, negative = inhibition is -5.31%.
As to `Cn1c(=O)sc2cc(NS(=O)(=O)c3ccc(C(C)(C)C)cc3)ccc21`, the activity change, negative = inhibition was 6.14%.
Take `NS(=O)(=O)c1ccc(CCNc2nc(C(F)(F)F)nc3ccccc23)cc1`: the activity change, negative = inhibition is -36% (active).
To `NS(=O)(=O)c1ccc(CCNC(=S)Nc2ccc(S(N)(=O)=O)cc2)cc1` belongs -10.1%; to `Cc1cccc(CCNC(=O)c2ccc3c(c2)nc2n3CCC(C)C2)c1` (stereo not drawn), 2.06%; to `COc1ccc(C(=O)N(Cc2ccccc2)c2ccc(C)cc2)cc1S(=O)(=O)N1CCOCC1`, 8.42%.

For the origin of these results see PubChem BioAssay AID504652 (National Center for Advancing Translational Sciences (NCATS), 2011).
